# Results published in PMC11062922 (Nature Chemical Biology, 2023).
# Where two headings read alike, the source gives them in different places.
# Assays:
# Conditions in all cases: read-out: apparent Kd, n = 1
# SLK = system: SLK
# STK10 = system: STK10
# TBK1 = system: TBK1
# [1] = compound concentrations:100 nM and 1000 nM (sheet 'Lestaurtinib' of Supplementary Table 1),run:Lestaurtinib_02566_R3,Plate:MR014
# [2] = compound concentrations:100 nM and 1000 nM (sheet 'Lestaurtinib' of Supplementary Table 1),run:Lestaurtinib_02572_R3,Plate:MR015
# [3] = compound concentrations:100 nM and 1000 nM (sheet 'Lestaurtinib' of Supplementary Table 1),run:Lestaurtinib_02577_R3,Plate:MR016
# [4] = compound concentrations:100 nM and 1000 nM (sheet 'Lestaurtinib' of Supplementary Table 1),run:Lestaurtinib_02584_R3,Plate:MR017
# [5] = compound concentrations:100 nM and 1000 nM (sheet 'Lestaurtinib' of Supplementary Table 1),run:Lestaurtinib_02601_R1,Plate:MR018
# [6] = compound concentrations:100 nM and 1000 nM (sheet 'Lestaurtinib' of Supplementary Table 1),run:Lestaurtinib_02624_R2,Plate:MR020
# [7] = compound concentrations:100 nM and 1000 nM (sheet 'Lestaurtinib' of Supplementary Table 1),run:Lestaurtinib_02741_R3,Plate:MR023
# [8] = compound concentrations:100 nM and 1000 nM (sheet 'Lestaurtinib' of Supplementary Table 1),run:Lestaurtinib_02748_R2,Plate:MR024
# [9] = compound concentrations:100 nM and 1000 nM (sheet 'Lestaurtinib' of Supplementary Table 1),run:Lestaurtinib_02765_R1,Plate:MR026
# [10] = compound concentrations:100 nM and 1000 nM (sheet 'Lestaurtinib' of Supplementary Table 1),run:Lestaurtinib_02765_R2,Plate:MR026
# [11] = compound concentrations:100 nM and 1000 nM (sheet 'Lestaurtinib' of Supplementary Table 1),run:Lestaurtinib_02766_R2,Plate:MR027
# [12] = compound concentrations:100 nM and 1000 nM (sheet 'Lestaurtinib' of Supplementary Table 1),run:Lestaurtinib_02768_R1,Plate:MR028
# [13] = compound concentrations:100 nM and 1000 nM (sheet 'Lestaurtinib' of Supplementary Table 1),run:Lestaurtinib_02795_R1,Plate:MR022
# [14] = compound concentrations:100 nM and 1000 nM (sheet 'Lestaurtinib' of Supplementary Table 1),run:Lestaurtinib_02795_R2,Plate:MR022
# [15] = compound concentrations:100 nM and 1000 nM (sheet 'Lestaurtinib' of Supplementary Table 1),run:Lestaurtinib_02802_R1,Plate:MR029
# [16] = compound concentrations:100 nM and 1000 nM (sheet 'Lestaurtinib' of Supplementary Table 1),run:Lestaurtinib_03252_R2,Plate:MR032
# [17] = compound concentrations:100 nM and 1000 nM (sheet 'Lestaurtinib' of Supplementary Table 1),run:Lestaurtinib_03260_R1,Plate:MR033
# [18] = compound concentrations:100 nM and 1000 nM (sheet 'Lestaurtinib' of Supplementary Table 1),run:Lestaurtinib_03260_R2,Plate:MR033
# [19] = compound concentrations:100 nM and 1000 nM (sheet 'Lestaurtinib' of Supplementary Table 1),run:Lestaurtinib_02339_R2,Plate:MR001
# [20] = compound concentrations:100 nM and 1000 nM (sheet 'Lestaurtinib' of Supplementary Table 1),run:Lestaurtinib_02364_R3,Plate:MR002
substance,measurement,setting,value
Lestaurtinib,potency estimated from few doses,"SLK; compound concentrations:100 nM and 1000 nM (sheet 'Lestaurtinib' of Supplementary Table 1),run:Lestaurtinib_02496_R2,Plate:MR013",1310 nM
same,potency estimated from few doses,"SLK; compound concentrations:100 nM and 1000 nM (sheet 'Lestaurtinib' of Supplementary Table 1),run:Lestaurtinib_02496_R3,Plate:MR013",1620 nM
same,potency estimated from few doses,SLK; [1],1130 nM
same,potency estimated from few doses,SLK; [2],1790 nM
same,potency estimated from few doses,"SLK; compound concentrations:100 nM and 1000 nM (sheet 'Lestaurtinib' of Supplementary Table 1),run:Lestaurtinib_02577_R2,Plate:MR016",1320 nM
same,potency estimated from few doses,SLK; [3],997 nM
same,potency estimated from few doses,"SLK; compound concentrations:100 nM and 1000 nM (sheet 'Lestaurtinib' of Supplementary Table 1),run:Lestaurtinib_02584_R2,Plate:MR017",1320 nM
same,potency estimated from few doses,SLK; [4],1580 nM
same,potency estimated from few doses,SLK; [5],1760 nM
same,potency estimated from few doses,"SLK; compound concentrations:100 nM and 1000 nM (sheet 'Lestaurtinib' of Supplementary Table 1),run:Lestaurtinib_02601_R3,Plate:MR018",1400 nM
same,potency estimated from few doses,"SLK; compound concentrations:100 nM and 1000 nM (sheet 'Lestaurtinib' of Supplementary Table 1),run:Lestaurtinib_02606_R2,Plate:MR019",1320 nM
same,potency estimated from few doses,"SLK; compound concentrations:100 nM and 1000 nM (sheet 'Lestaurtinib' of Supplementary Table 1),run:Lestaurtinib_02624_R1,Plate:MR020",1810 nM
same,potency estimated from few doses,SLK; [6],1130 nM
same,potency estimated from few doses,SLK; [7],1440 nM
same,potency estimated from few doses,SLK; [8],1330 nM
same,potency estimated from few doses,"SLK; compound concentrations:100 nM and 1000 nM (sheet 'Lestaurtinib' of Supplementary Table 1),run:Lestaurtinib_02752_R3,Plate:MR025",1330 nM
same,potency estimated from few doses,SLK; [9],1320 nM
same,potency estimated from few doses,SLK; [10],1130 nM
same,potency estimated from few doses,SLK; [11],1150 nM
same,potency estimated from few doses,SLK; [12],1300 nM
same,potency estimated from few doses,"SLK; compound concentrations:100 nM and 1000 nM (sheet 'Lestaurtinib' of Supplementary Table 1),run:Lestaurtinib_02768_R2,Plate:MR028",1400 nM
same,potency estimated from few doses,SLK; [13],1610 nM
same,potency estimated from few doses,SLK; [14],1360 nM
same,potency estimated from few doses,"SLK; compound concentrations:100 nM and 1000 nM (sheet 'Lestaurtinib' of Supplementary Table 1),run:Lestaurtinib_02795_R3,Plate:MR022",1530 nM
same,potency estimated from few doses,SLK; [15],1150 nM
same,potency estimated from few doses,"SLK; compound concentrations:100 nM and 1000 nM (sheet 'Lestaurtinib' of Supplementary Table 1),run:Lestaurtinib_02802_R2,Plate:MR029",964 nM
same,potency estimated from few doses,"SLK; compound concentrations:100 nM and 1000 nM (sheet 'Lestaurtinib' of Supplementary Table 1),run:Lestaurtinib_02802_R3,Plate:MR029",1350 nM
same,potency estimated from few doses,"SLK; compound concentrations:100 nM and 1000 nM (sheet 'Lestaurtinib' of Supplementary Table 1),run:Lestaurtinib_03172_R2,Plate:MR031",1460 nM
same,potency estimated from few doses,"SLK; compound concentrations:100 nM and 1000 nM (sheet 'Lestaurtinib' of Supplementary Table 1),run:Lestaurtinib_03172_R3,Plate:MR031",914 nM
same,potency estimated from few doses,"SLK; compound concentrations:100 nM and 1000 nM (sheet 'Lestaurtinib' of Supplementary Table 1),run:Lestaurtinib_03252_R1,Plate:MR032",1350 nM
same,potency estimated from few doses,SLK; [16],1400 nM
same,potency estimated from few doses,SLK; [17],1930 nM
same,potency estimated from few doses,SLK; [18],1930 nM
same,potency estimated from few doses,"SLK; compound concentrations:100 nM and 1000 nM (sheet 'Lestaurtinib' of Supplementary Table 1),run:Lestaurtinib_03260_R3,Plate:MR033",1310 nM
same,potency estimated from few doses,"STK10; compound concentrations:100 nM and 1000 nM (sheet 'Lestaurtinib' of Supplementary Table 1),run:Lestaurtinib_02339_R1,Plate:MR001",179 nM
same,potency estimated from few doses,STK10; [19],158 nM
same,potency estimated from few doses,"STK10; compound concentrations:100 nM and 1000 nM (sheet 'Lestaurtinib' of Supplementary Table 1),run:Lestaurtinib_02339_R3,Plate:MR001",80.5 nM
same,potency estimated from few doses,"STK10; compound concentrations:100 nM and 1000 nM (sheet 'Lestaurtinib' of Supplementary Table 1),run:Lestaurtinib_02364_R2,Plate:MR002",140 nM
same,potency estimated from few doses,STK10; [20],142 nM
same,potency estimated from few doses,"STK10; compound concentrations:100 nM and 1000 nM (sheet 'Lestaurtinib' of Supplementary Table 1),run:Lestaurtinib_02367_R3,Plate:MR003",144 nM
same,potency estimated from few doses,"STK10; compound concentrations:100 nM and 1000 nM (sheet 'Lestaurtinib' of Supplementary Table 1),run:Lestaurtinib_02407_R1,Plate:MR005",113 nM
same,potency estimated from few doses,"STK10; compound concentrations:100 nM and 1000 nM (sheet 'Lestaurtinib' of Supplementary Table 1),run:Lestaurtinib_02422_R1,Plate:MR006",162 nM
same,potency estimated from few doses,"STK10; compound concentrations:100 nM and 1000 nM (sheet 'Lestaurtinib' of Supplementary Table 1),run:Lestaurtinib_02422_R2,Plate:MR006",47 nM
same,potency estimated from few doses,"STK10; compound concentrations:100 nM and 1000 nM (sheet 'Lestaurtinib' of Supplementary Table 1),run:Lestaurtinib_02437_R1,Plate:MR007",142 nM
same,potency estimated from few doses,"STK10; compound concentrations:100 nM and 1000 nM (sheet 'Lestaurtinib' of Supplementary Table 1),run:Lestaurtinib_02437_R3,Plate:MR007",18.2 nM
same,potency estimated from few doses,"STK10; compound concentrations:100 nM and 1000 nM (sheet 'Lestaurtinib' of Supplementary Table 1),run:Lestaurtinib_02438_R2,Plate:MR008",137 nM
same,potency estimated from few doses,"STK10; compound concentrations:100 nM and 1000 nM (sheet 'Lestaurtinib' of Supplementary Table 1),run:Lestaurtinib_02443_R1,Plate:MR009",141 nM
same,potency estimated from few doses,"STK10; compound concentrations:100 nM and 1000 nM (sheet 'Lestaurtinib' of Supplementary Table 1),run:Lestaurtinib_02443_R3,Plate:MR009",154 nM
same,potency estimated from few doses,"STK10; compound concentrations:100 nM and 1000 nM (sheet 'Lestaurtinib' of Supplementary Table 1),run:Lestaurtinib_02473_R2,Plate:MR010",140 nM
same,potency estimated from few doses,"STK10; compound concentrations:100 nM and 1000 nM (sheet 'Lestaurtinib' of Supplementary Table 1),run:Lestaurtinib_02482_R1,Plate:MR011",131 nM
same,potency estimated from few doses,"STK10; compound concentrations:100 nM and 1000 nM (sheet 'Lestaurtinib' of Supplementary Table 1),run:Lestaurtinib_02482_R2,Plate:MR011",157 nM
same,potency estimated from few doses,"STK10; compound concentrations:100 nM and 1000 nM (sheet 'Lestaurtinib' of Supplementary Table 1),run:Lestaurtinib_02482_R3,Plate:MR011",136 nM
same,potency estimated from few doses,"STK10; compound concentrations:100 nM and 1000 nM (sheet 'Lestaurtinib' of Supplementary Table 1),run:Lestaurtinib_02487_R3,Plate:MR012",163 nM
same,potency estimated from few doses,"STK10; compound concentrations:100 nM and 1000 nM (sheet 'Lestaurtinib' of Supplementary Table 1),run:Lestaurtinib_02566_R2,Plate:MR014",144 nM
same,potency estimated from few doses,STK10; [1],135 nM
same,potency estimated from few doses,STK10; [2],157 nM
same,potency estimated from few doses,STK10; [3],181 nM
same,potency estimated from few doses,STK10; [4],179 nM
same,potency estimated from few doses,STK10; [5],137 nM
same,potency estimated from few doses,"STK10; compound concentrations:100 nM and 1000 nM (sheet 'Lestaurtinib' of Supplementary Table 1),run:Lestaurtinib_02601_R2,Plate:MR018",167 nM
same,potency estimated from few doses,"STK10; compound concentrations:100 nM and 1000 nM (sheet 'Lestaurtinib' of Supplementary Table 1),run:Lestaurtinib_02606_R1,Plate:MR019",135 nM
same,potency estimated from few doses,"STK10; compound concentrations:100 nM and 1000 nM (sheet 'Lestaurtinib' of Supplementary Table 1),run:Lestaurtinib_02606_R3,Plate:MR019",144 nM
same,potency estimated from few doses,STK10; [6],137 nM
same,potency estimated from few doses,"STK10; compound concentrations:100 nM and 1000 nM (sheet 'Lestaurtinib' of Supplementary Table 1),run:Lestaurtinib_02624_R3,Plate:MR020",115 nM
same,potency estimated from few doses,"STK10; compound concentrations:100 nM and 1000 nM (sheet 'Lestaurtinib' of Supplementary Table 1),run:Lestaurtinib_02724_R2,Plate:MR021",121 nM
same,potency estimated from few doses,"STK10; compound concentrations:100 nM and 1000 nM (sheet 'Lestaurtinib' of Supplementary Table 1),run:Lestaurtinib_02741_R2,Plate:MR023",134 nM
same,potency estimated from few doses,STK10; [7],140 nM
same,potency estimated from few doses,"STK10; compound concentrations:100 nM and 1000 nM (sheet 'Lestaurtinib' of Supplementary Table 1),run:Lestaurtinib_02748_R1,Plate:MR024",157 nM
same,potency estimated from few doses,STK10; [8],153 nM
same,potency estimated from few doses,"STK10; compound concentrations:100 nM and 1000 nM (sheet 'Lestaurtinib' of Supplementary Table 1),run:Lestaurtinib_02748_R3,Plate:MR024",115 nM
same,potency estimated from few doses,"STK10; compound concentrations:100 nM and 1000 nM (sheet 'Lestaurtinib' of Supplementary Table 1),run:Lestaurtinib_02752_R1,Plate:MR025",124 nM
same,potency estimated from few doses,"STK10; compound concentrations:100 nM and 1000 nM (sheet 'Lestaurtinib' of Supplementary Table 1),run:Lestaurtinib_02752_R2,Plate:MR025",141 nM
same,potency estimated from few doses,STK10; [9],97 nM
same,potency estimated from few doses,STK10; [10],132 nM
same,potency estimated from few doses,STK10; [11],93.1 nM
same,potency estimated from few doses,"STK10; compound concentrations:100 nM and 1000 nM (sheet 'Lestaurtinib' of Supplementary Table 1),run:Lestaurtinib_02766_R3,Plate:MR027",137 nM
same,potency estimated from few doses,STK10; [12],115 nM
same,potency estimated from few doses,"STK10; compound concentrations:100 nM and 1000 nM (sheet 'Lestaurtinib' of Supplementary Table 1),run:Lestaurtinib_02768_R3,Plate:MR028",133 nM
same,potency estimated from few doses,STK10; [13],134 nM
same,potency estimated from few doses,STK10; [14],130 nM
same,potency estimated from few doses,STK10; [15],113 nM
same,potency estimated from few doses,"STK10; compound concentrations:100 nM and 1000 nM (sheet 'Lestaurtinib' of Supplementary Table 1),run:Lestaurtinib_02896_R2,Plate:MR030",142 nM
same,potency estimated from few doses,STK10; [16],74.5 nM
same,potency estimated from few doses,STK10; [17],228 nM
same,potency estimated from few doses,STK10; [18],211 nM
same,potency estimated from few doses,TBK1; [19],822 nM
same,potency estimated from few doses,TBK1; [20],1610 nM
same,potency estimated from few doses,"TBK1; compound concentrations:100 nM and 1000 nM (sheet 'Lestaurtinib' of Supplementary Table 1),run:Lestaurtinib_02381_R1,Plate:MR004",1350 nM
same,potency estimated from few doses,"TBK1; compound concentrations:100 nM and 1000 nM (sheet 'Lestaurtinib' of Supplementary Table 1),run:Lestaurtinib_02381_R2,Plate:MR004",1600 nM
